# eIF4E-4G inh: eIF4E–eIF4G protein interaction inhibitors, primary screen, biochemical, uHTS, TR-FRET, eIF4GI fragment; Eukaryotic translation initiation factor 4E (Mus musculus) + Eukaryotic translation …; TR-FRET eIF4E-eIF4GI(517-606) binding, 2 h; inhibition, % at 21.7 µM; actives 0.37% (n = 220,000);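 also: 0% = full FRET control wells and 100% = background wells lacking eIF4GI fragment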
# 14-3-3 Bad inh: inhibitors of 14-3-3 zeta/Bad binding, primary screen, biochemical, TR-FRET, bovine 14-3-3 zeta. 14-3-3 protein zeta/delta (Bos taurus), P63103. TR-FRET 14-3-3zeta/Dy647-pBad peptide displacement, 1 h. inhibition, % at 21.7 µM. actives 0.71% (n = 220,000);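 active = inhibition above about 70%, limit read from the data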;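 also: 0% = full 14-3-3 plus peptide FRET controls and 100% = background without 14-3-3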
# Target sequence (P63103 whole entry, looked up): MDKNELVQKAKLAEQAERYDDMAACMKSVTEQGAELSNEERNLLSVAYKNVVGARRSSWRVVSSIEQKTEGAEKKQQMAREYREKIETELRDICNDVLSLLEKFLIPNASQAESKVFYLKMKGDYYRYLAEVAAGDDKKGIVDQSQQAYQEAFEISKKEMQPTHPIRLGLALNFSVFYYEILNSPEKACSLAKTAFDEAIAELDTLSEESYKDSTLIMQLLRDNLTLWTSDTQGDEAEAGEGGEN
# Mcl1 Bid PPI: Mcl-1/Bid binding inhibitors, primary screen, biochemical, TR-FRET, 1536-well | inhibition, % at 21.7 µM | TR-FRET Mcl-1/Bid-Dy647 peptide binding | actives 0.97% (n = 220,000) | Induced myeloid leukemia cell differentiation protein Mcl-1 (Homo sapiens), Q07820;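 active = compounds that cut the binding signal by more than half at the single screening dose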;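 also: His-tagged Mcl-1 with europium anti-His antibody binding Bid BH3 peptide; 0% = Mcl-1 plus peptide wells and 100% = peptide-only wells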
# Target sequence (Q07820 whole entry, looked up): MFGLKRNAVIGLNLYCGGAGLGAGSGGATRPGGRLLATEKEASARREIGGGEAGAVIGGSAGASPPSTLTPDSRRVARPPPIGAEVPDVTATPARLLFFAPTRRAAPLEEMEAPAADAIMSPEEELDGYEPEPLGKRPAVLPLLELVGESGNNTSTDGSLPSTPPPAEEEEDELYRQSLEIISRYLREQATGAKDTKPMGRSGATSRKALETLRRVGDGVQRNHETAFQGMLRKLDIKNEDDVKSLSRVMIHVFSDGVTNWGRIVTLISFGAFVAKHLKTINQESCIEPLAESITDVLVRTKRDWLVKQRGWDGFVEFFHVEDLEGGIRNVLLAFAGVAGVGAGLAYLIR
# p47phox inh: p47phox/p22phox peptide binding inhibitors, primary screen, biochemical, uHTS, NADPH oxidase regulatory subunit | Neutrophil cytosol factor 1 (Homo sapiens), P14598 | fluorescence polarization, 2 h | inhibition, % at 24.7 µM | actives 0.53% (n = 220,000) | AID 1274, 2008;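 also: 0% = p47phox with labelled peptide and 100% = labelled peptide alone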
# Mcl1 Noxa PPI: Mcl-1/Noxa binding inhibitors, primary screen, biochemical, TR-FRET, 1536-well; inhibition, % at 21.7 µM; actives 1.5% (n = 220,000); TR-FRET Mcl-1/Noxa peptide binding, 2 h; AID 1022, 2008; Induced myeloid leukemia cell differentiation protein Mcl-1 (Homo sapiens), Q07820;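 active = compounds that cut the protein-peptide binding signal by more than 50% relative to plate controls in a single-dose test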;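 also: His-tagged Mcl-1 with rhodamine Noxa BH3 peptide and terbium anti-His antibody; 0% = Mcl-1 plus Noxa peptide wells and 100% = peptide-only wells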
# Bim-Mcl-1: inhibitors of Bim peptide binding to Mcl-1, primary screen, biochemical, bead-based flow cytometry, multiplex | Induced myeloid leukemia cell differentiation protein Mcl-1 (Homo sapiens), Q07820 | Bim peptide-Mcl-1 binding | inhibition, % at 10 µM | actives 0.1% (n = 190,000) | AID 1009, 2008; in the data active = inhibition above about 40%;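 also: 0% = no compound tracer wells and 100% = peptide blocker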
# An asterisk follows results filed as active; nt = no result shown. Compounds with a hit are over-represented: about 3.3% of the library has one in this group of screens.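 The calls were made as follows, unless noted: active = inhibition above about 30% (limit read from the data); inactive = the rest.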
SMILES,eIF4E-4G inh,14-3-3 Bad inh,Mcl1 Bid PPI,p47phox inh,Mcl1 Noxa PPI,Bim-Mcl-1
N#C/C(=C\c1cccnc1)c1nc2c(s1)CCCC2,2,-10,3,-2,-12,0
CCn1cc(C(=O)NCc2ccco2)c(=O)c2cc(S(=O)(=O)N3CCCC3)ccc21,3,0,-2,-6,-2,1
CC(Nc1ccc(N2CCOCC2)cc1)C(=O)N1c2ccccc2CC1C (centres undefined),3,84*,-53,1,18,nt
COc1ccccc1CNC(=O)Cc1ccc(Br)cc1,3,15,3,-5,19,-1
COc1ccc(NC(=O)/C=C/c2ccc(Br)o2)cn1,4,-1,-28,-15,58*,2
C/C(=N\NC(=O)COc1ccc(C)cc1Br)c1cc([N+](=O)[O-])cs1,12,-6,-27,32*,-33,0
COC/C=C/C1=CC2=CC(=O)C(C)(OC(=O)c3ccco3)C(=O)C2=CO1 (centres undefined),19,8,-18,-45,93*,nt
CN(Cc1cc(=O)[nH]c2ccccc12)C(=O)c1ccccc1,11,4,-22,-25,-11,-2
CN(CCOc1ccc(NS(C)(=O)=O)cc1)CCc1ccc(NS(C)(=O)=O)cc1,3,0,84*,-10,1,1
CSc1ccc(CN2C(=O)NC3(CCCCCCC3)C2=O)cc1,2,-24,-22,-17,-2,0
CN(C)c1ccc(NC(=O)Nc2cccc(Cl)c2)cc1,-1,0,1,-5,76*,-5
CCSc1nc2nn(-c3ccccc3)c(=O)c-2c2n1CCCCC2,-5,4,-29,-16,10,1
NC(=O)c1c(NC(=O)CN2C(=O)NC(Cc3ccccc3)C2=O)sc2c1CCC2 (centres undefined),14,3,-12,-17,34,nt
CN(C)C(=O)/C(C#N)=C\c1cc(Br)c(Sc2ccc(Cl)cc2)o1,0,-2,100*,4,9,-3
Cc1ccc(Nc2nnc(SCC(=O)NC3CCS(=O)(=O)C3)s2)c(C)c1 (centres undefined),4,-13,-27,-3,14,-6
O=C(Nc1ccncc1)c1ccc(NS(=O)(=O)c2cccc(F)c2)cc1,18,3,-16,0,26,-5
CC(=O)c1c(C)nc(-c2ccc(Cl)cc2)nc1N=CN(C)C,60*,84*,3,-17,20,-1
CC(C)(C)C1CCc2sc(C(=O)NNC(=O)CCl)cc2C1 (centres undefined),-4,-31,-25,-10,-3,2
c1ccc(Nc2cccc3c(Nc4ccccc4)cccc23)cc1,-7,6,6,-2,51*,nt
COc1ccc(C(=O)NNC(=O)c2ccncc2)cc1,-2,-6,-11,-33,61*,-4
O=c1c2c3c(sc2n2c(=S)[nH]nc2n1-c1ccccc1)CCC3,38*,-4,-53,-6,10,nt
C#Cc1ccc(C(=O)Nc2cc(C(N)=O)ccc2N2CCOCC2)cc1,-13,-3,-6,-15,51*,2
COc1ccc(OC)c(Nc2ccc(Nc3cc(OC)ccc3OC)nn2)c1,-4,-7,-34,6,54*,-7
Cc1ccc(C(=O)C2=C(O)C(=O)N(Cc3ccccc3)C2c2cccnc2)o1 (centres undefined),6,37,-11,55*,8,-4
COC(=O)c1cccc(OCC(O)Cn2ccnc2)c1 (centres undefined),4,-3,91*,-5,9,-1
SMILES,eIF4E-4G inh,14-3-3 Bad inh,Mcl1 Bid PPI,p47phox inh,Mcl1 Noxa PPI,Bim-Mcl-1
O=C(NCc1cccnc1)c1ccccc1NS(=O)(=O)c1ccc(F)cc1F,-1,3,-11,-16,23,nt
O=C(N/N=C/c1ccc2c(c1)OCO2)c1ccc2c(c1)OCCO2,7,-6,2,-2,-5,-2
CCOc1ccc(Cn2c(=O)sc3ccccc32)cc1OC,4,5,-22,-6,6,nt
COC(=O)c1ccc(NS(=O)(=O)c2cccc3cccnc23)cc1,-5,-5,-5,49*,9,3
Cn1cncc1C(=O)c1ccccc1,2,-4,-10,-8,11,nt
CC1=C/C(=C\c2ccc(Br)o2)C(=O)O1,17,8,-5,-13,71*,-6
O=C(NNc1ncccc1Cl)c1c(Cl)cccc1Cl,-5,-14,-36,0,-13,-1
COc1ccc(Br)cc1CNC(=O)Cc1c(C(=O)O)[nH]c2ccc(Cl)cc12,1,13,16,15,26,-3
O=C(CSc1nnc(-c2ccco2)o1)c1ccc([N+](=O)[O-])cc1,93*,-5,-44,-12,11,nt
COc1ccc(NC(=O)CSc2nc(NS(=O)(=O)c3ccccc3)cc(=O)[nH]2)cc1,4,75*,-25,-10,20,-5
NS(=O)(=O)c1ccc(CCNC(=O)CSc2nc3ccsc3c(=O)n2CCCCCC(=O)O)cc1,-1,-5,-4,4,11,0
O=C(COc1ccc2c(c1)CCC2)N1CCc2ccccc21,-2,1,90*,-13,49,2
Cc1cc(C)n(CCc2nc(-c3ccco3)cs2)n1,2,-11,-33,-20,53*,-20
O=C1Nc2ccc(F)cc2C12Nc1ccccc1-c1nnc(SCc3ccccc3Cl)nc1O2 (centres undefined),-9,-7,-7,39*,22,1
NCC(c1ccccc1)c1c[nH]c2ccccc12 (centres undefined),2,-10,-34,-14,7,47*
Cc1ccc(CNC(=O)c2ccc3c(=O)[nH]c4c(C(=O)NCC5CCCO5)sc(=S)n4c3c2)cc1 (centres undefined),0,0,17,-36,74*,0
COc1cc(/C=C(/NC(C)=O)C(=O)O)cc(Cl)c1OCc1ccc(Br)cc1,-1,2,-19,-14,102*,nt
O=C(Cn1nc2n(c1=O)-c1ccccc1SC2)N/N=C/c1cccnc1,-3,-1,-19,4,-5,nt
O=c1cc(CO)oc(C(Nc2ccccn2)c2ccccc2Cl)c1O (centres undefined),5,5,7,-10,45,0
COc1cccc(C2=NN(S(C)(=O)=O)C(c3cccs3)C2)c1 (centres undefined),1,-2,-10,2,1,-2
CCOC(=O)c1ccccc1NC(=O)c1c(O)c2ccccc2n(CC)c1=O,8,-11,2,-6,21,0

# Compound activity deposited in PubChem BioAssay by several laboratories.
